Screens (PubChem)
These entries were drawn from the full list.
aSyn 5UTR act: Activators working through SNCA 5'UTR binding (MLPCN). AID 1814. alpha-synuclein 5'UTR reporter, activators screen. activity score, % (tested at 7.5 µM), hits read low. 300,000 tested, 7.1% active; in the data active means activity score below about -60%
Numbers without * were called inactive.

SMILES	aSyn 5UTR act
COc1cccc(/C(C)=N/NC(=O)c2ccc(N(C)C)cc2)c1	-101*
COc1ccccc1/C=C/C(=O)NCCC1=CCCCC1	-150*
O=C(Nc1ccc(N2CCCC2)cc1)c1ccccc1F	-80*
Cc1csc(NC(=O)Cc2c(F)cccc2Cl)n1	-131*
CC(=O)COc1ccc2cc(-c3ccccc3)c(=O)oc2c1	-64*
COc1ccc(C(=O)Nc2cc(Cl)ccc2Cl)c(OC)n1	-91*
O=C(CCCc1ccccc1)c1ccc2c(c1)OCCO2	86
CCCN1Cc2cccc(C(=O)Nc3ccc(-c4nc5ccccc5[nH]4)cc3)c2C1=O	-62*
C#CCSc1nnc(-c2cccc3ccccc23)o1	-104*
Cc1ccc(-c2nc(-c3cccnc3)no2)c(C)c1	-92*
CC(C)c1ccc(NC(=S)NC2CCCCCC2)cc1	-185*
COCCC(=O)N1CCC(C(=O)Nc2ccc(Oc3ccccc3)nc2)CC1	-77*
Cc1cccc(NC(=O)c2cc(=O)c3ccccc3o2)c1	-67*
Nn1c(SCc2ccc(F)cc2)nnc1-c1ccccn1	-68*
COc1cc(OC)c(C2CC(=O)N3CN(c4ccc(C)cc4)CSC3=C2C#N)cc1OC (stereo not drawn)	-127*
Cc1cc(/C=C\c2ccccc2)nc2ccccc12	-216*
O=C(C#Cc1ccccc1)NCc1ccccc1F	-70*
Cc1cc(/C=N/Nc2nc(N)ncc2[N+](=O)[O-])c(C)n1-c1ccccc1F	73
O=C(NC(=S)Nc1ccc2c(c1)OCCO2)c1cccc2ccccc12	-82*
CCOC(=O)c1cc2c(=O)c3cc(C)ccc3oc2nc1C	-114*
O=C(CNCc1ccccc1Cl)Nc1ccc2c(c1)OCCO2	-117*
Cc1ccccc1/C(N)=N/OC(=O)/C=C/c1ccccc1	-178*
Cc1cccc(NC(=O)CSc2nnc(-c3n[nH]c4ccccc34)o2)c1	-180*
O=C(Nc1cccc([N+](=O)[O-])c1)c1[nH]ncc1Cl	-227*
COc1cc(C(=O)Nc2ccc3c(c2)CCN3C(C)=O)cc(OC)c1OC	97
SMILES	aSyn 5UTR act
Cc1nc(-c2ccccc2)nc2[nH]c(=O)n(-c3ccccc3)c(=O)c12	-93*
CCCCNC(=O)CCC(=O)Nc1ccc2nc(N3CCCCC3)cc(C)c2c1	-141*
CCOc1ccc(C(=O)Cn2cnc3ccccc3c2=O)cc1	-94*
CSc1ccccc1NC(=O)COc1ccccc1C	-107*
Cc1cccc(/C=C\c2nc3ccccc3c(=O)[nH]2)c1	-74*
Cc1cc2cc(C=C(C#N)C#N)c(Cl)nc2cc1C	-75*
NC(=O)c1ccc(NC(=O)C#Cc2ccccc2)cc1	-112*
COC(=O)C1=C(C)Nc2ccc(C)cc2S1	-64*
Nc1c(C(=O)c2ccc(Br)s2)oc2ccccc12	-149*
c1ccc(C2=NNC(=NC3CC3)SC2)cc1	58
Cc1ccc2c(c1)C1CN(C)CCC1N2C(=O)COc1ccc(N(C)C(=O)C(C)(C)C)cc1 (stereo not drawn)	-67*
COc1ccc2oc(-c3ccc(C)c(NC(=O)CSc4ccc(Cl)cc4)c3)nc2c1	-133*
COc1ccc(-c2nc(-c3cccnc3)no2)cc1OC	-132*
C/C(=N/NC(=O)c1ccncc1)c1ccc(NC(=O)c2ccc(Cl)cc2Cl)cc1	-185*
Cc1nnn(-c2nonc2N)c1C(=O)N/N=C/c1ccccc1O	68
O=C(N/N=C/C(Br)=C/c1ccccc1)c1cc(-c2ccco2)[nH]n1	-62*
CN(C(=O)c1ccco1)c1nc(-c2ccc(F)cc2)cs1	-146*
C#CCn1cccc(C(=O)Nc2ccc(OC)cc2)c1=O	-63*
CC(=O)Nc1ccc(N=Nc2ccc(O)cc2)cc1	-87*
Cc1cccc(/C=C2\CCC(=C3SCCCS3)C2=O)c1	85
O=C(Nc1ccc2c(c1)CCC2)c1ccccc1Br	-129*
CC1CCN(c2nc(/C=C/c3ccccc3)nc3ccccc23)CC1	-87*
O=C(Nc1ncc([N+](=O)[O-])s1)c1ccc2c(c1)OCO2	103
N/C(COc1ncn(-c2ccccc2)n1)=N\S(=O)(=O)c1ccccc1	18
Cc1ccc(NCC(=O)Nc2ccc(Br)cc2)cc1C	-126*
SMILES	aSyn 5UTR act
COc1cc(C(=O)Nc2cccc(-c3nc4cc(C)ccc4o3)c2)cc(OC)c1OC	-162*
CCOC(=O)c1ccc(NC(=O)C2CC3CCC2C3)cc1 (stereo not drawn)	-128*
COc1ccccc1N1CCN(C(=O)c2ccc(Cl)c(S(=O)(=O)NCc3ccco3)c2)CC1	-124*
C=CC(C)N1C(=O)S/C(=C\c2ccc(N3CCOCC3)cc2C)C1=O (stereo not drawn)	-120*
O=C(Nc1ccc2c(c1)OCO2)N1CCCc2ccccc21	-103*
COC(=O)C1CC23C=CCN4CCC5(c6ccccc6NC15C2C)C43 (stereo not drawn)	94
Clc1ccc(N/N=C/c2ccncc2)cc1Cl	-221*
S=C(NCc1ccccn1)Nc1ccc(Br)cc1Cl	-143*
COc1cc2oc3ccccc3c(=O)c2cc1OC	-120*
C#CCSc1nnc(-c2ccc([N+](=O)[O-])cc2)o1	-151*
Cc1cc(N/N=C/c2ccc3c(c2)OCO3)nc2ccccc12	-180*
Cc1ccc2cc(CCNC(=O)c3ccco3)c(=O)[nH]c2c1	-143*
N#Cc1cn(-c2ccccc2)nc1C(=O)c1ccccc1	-192*
O=C(NCCCC1CCCC1)C1CCC(=O)N(Cc2cccc(F)c2)C1 (stereo not drawn)	-161*
O=C(NCc1cccs1)Nc1cccc(Cl)c1	-120*
c1cc(CSc2nnc(-c3ccc4c(c3)OCO4)o2)ccn1	-86*
Brc1ccccc1OCCCn1cnc2ccccc21	-93*
O=S(=O)(Nc1cccc(-c2ccc(N3CCCCCC3)nn2)c1)c1ccc(F)cc1	-146*
c1ccc(COc2ccc(OCCCN3CCCC3)cc2)cc1	55
COc1cc(C(=S)N2CCCC2)ccc1OCc1ccc(C)cc1	-116*
CCOc1ccc(N(CC(=O)Nc2ccc(C)cc2)S(C)(=O)=O)cc1	-113*
Cc1ccc(NC(=O)Cc2nc(CSc3nnc(-c4ccc5c(c4)OCO5)o3)cs2)cc1	-77*
N#C/C(=C/C=C/c1ccccc1)C(=O)Nc1ccccc1	-109*
COc1ccc(NC(=O)Nc2ccc(N(C)C)cc2)cc1	-124*
Cc1ccccc1NC(=O)Cc1nc(CSc2nnc(-c3ccc4c(c3)OCO4)o2)cs1	-72*
SMILES	aSyn 5UTR act
Cn1c(=N)n(CC(=O)c2ccccc2)c2ccccc21	90
CCN(CC)S(=O)(=O)c1cc(NC(=O)Cn2ncc(Cl)c(Cl)c2=O)ccc1C	-99*
Cc1ccc(N=Cc2c(O)[nH]c3ccccc23)c([N+](=O)[O-])c1	-169*
O=C(Nc1ccc(Cl)cc1)c1cccs1	-146*
Cc1nc(N)sc1C(=O)N/N=C/c1ccccc1[N+](=O)[O-]	-133*
COc1ccc(NC(=O)CCn2cc(C)c3ccccc32)cc1	-76*
COc1ccc(-c2nc3ncccn3c2Br)cc1	-148*
CCCCC(=O)NC(c1ccc(N(C)C)cc1)c1ccc2cccnc2c1O (stereo not drawn)	62
Cn1c(-c2ccc(Cl)nc2)nc2ccccc21	-65*
Cc1cc(C(=O)N/N=C/c2cccc3ccccc23)c(C)o1	-62*
CCc1cc2c(=O)n3c(nc2s1)-c1[nH]c2ccc(OC)cc2c1CC3	-103*
COc1ccc(-c2noc(C3CCCN(C(=O)Nc4ccccc4)C3)n2)cc1 (stereo not drawn)	-102*
CC(=O)Oc1ccc(-c2csc(Nc3ccc(Cl)cn3)n2)cc1	-135*
CCN(CC1CCCO1)C(=O)c1cc(COc2cc(C)c(Cl)c(C)c2)on1 (stereo not drawn)	-129*
COc1cc(/C=C2/C(=O)N(C)C(=S)N2C)ccc1OCc1cccc(F)c1	-156*
Nc1nc(N2CCN(C(=O)c3ccco3)CC2)nc2ccccc12	-102*
